Laboratory results from PubChem BioAssay (NCATS).
Values joined by “and” are separate entries in the source; they are usually repeats but may differ in a detail not shown here. Identical values can stand only once. Results filed as inconclusive are left out. Active and inactive are the calls of the source. Unless noted, calls follow the shape of the dose curve; as a rule, active = well fitted curve in the direction sought with a large enough effect; inconclusive = small, poorly fitted or top-dose-only effect, or another doubt; inactive = no such curve, though single readings can be large; an effect the other way counts as inactive or inconclusive.

Tests used:
[1] = AP1 Signaling Pathway (AID 357; active = well fitted curve in either direction with a large enough effect, not every such curve was filed as active;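 also: ME-180 reporter cells stimulated with EGF at its EC50 level; % is scaled to controls: 0 for no effect and ±100 for the full control effect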); details: ME-180 AP-1-bla reporter, EGF-induced, beta-lactamase ratio, 5 h; at 38 µM (top of the series)
In short: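 Titration-series screen for positive or negative modulators of EC50 EGF-induced signaling in ME-180 cells carrying an AP-1-driven beta-lactamase reporter. After 5 hours at 37 degrees Celsius, CCF4 460nm/530nm emission ratio gave %Activity; AC50 values derived.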

[2] = target: Cytochrome P450 1A2 (Homo sapiens) (UniProt P05177); assay: p450-cyp1a2 (AID 410; calls by dose curve; also: potency is read from the fitted curve at half-maximal effect)
Sequence of Cytochrome P450 1A2 (Homo sapiens) (P05177 whole entry, looked up): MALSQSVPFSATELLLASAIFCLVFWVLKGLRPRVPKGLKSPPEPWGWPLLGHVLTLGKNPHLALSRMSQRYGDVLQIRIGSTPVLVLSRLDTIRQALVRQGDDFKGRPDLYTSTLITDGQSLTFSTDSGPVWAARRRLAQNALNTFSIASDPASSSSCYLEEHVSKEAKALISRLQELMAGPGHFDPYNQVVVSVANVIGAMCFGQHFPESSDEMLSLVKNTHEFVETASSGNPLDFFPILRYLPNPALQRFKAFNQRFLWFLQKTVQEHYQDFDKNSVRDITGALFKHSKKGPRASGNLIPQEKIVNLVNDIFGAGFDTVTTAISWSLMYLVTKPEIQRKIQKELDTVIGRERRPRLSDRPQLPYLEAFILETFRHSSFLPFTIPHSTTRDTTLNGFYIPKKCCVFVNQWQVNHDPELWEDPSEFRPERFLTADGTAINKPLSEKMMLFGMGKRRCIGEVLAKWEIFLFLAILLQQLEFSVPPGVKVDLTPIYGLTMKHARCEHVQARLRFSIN
In short: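 20nM CYP1A2 with 100uM Luciferin-ME (at Km) in 100mM KPO4; compound preincubated 10 min, NADPH regeneration added, 60 min at room temperature. Luciferin quantified by luminescence after detection reagent; normalized to 57 uM furafylline.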

[3] = NFAT Signaling Pathway (AID 444; active = well fitted curve in either direction with a large enough effect, not every such curve was filed as active;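 also: carbachol stimulus at about its EC50 of 1 µM final; % is scaled to controls: 0 for no effect and ±100 for the full control effect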); details: Jurkat NFAT-bla M1, carbachol, beta-lactamase ratio, 5 h; at 38 µM (top of the series)
In short: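 Jurkat cells with NFAT-driven β-lactamase reporter and co-expressed M1 receptor, stimulated with carbachol (final 1 uM, ~EC50), compound titration, 5 h at 37 °C. CCF4 loaded 1 h at RT; 460/530 nm ratio gave %activity and AC50.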

[4] = target: Glucocorticoid receptor (Homo sapiens) (UniProt P04150); assay: GR-GFP Redistribution (AID 450;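 active = compounds whose dose series gives a full or clear partial fitted curve of increased nuclear translocation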; also: potency is read from the fitted curve at half-maximal effect); details: U2OS GR-GFP nuclear translocation, laser cytometry, 2 h
Sequence of Glucocorticoid receptor (Homo sapiens) (P04150 whole entry, looked up, the tested form may be a part): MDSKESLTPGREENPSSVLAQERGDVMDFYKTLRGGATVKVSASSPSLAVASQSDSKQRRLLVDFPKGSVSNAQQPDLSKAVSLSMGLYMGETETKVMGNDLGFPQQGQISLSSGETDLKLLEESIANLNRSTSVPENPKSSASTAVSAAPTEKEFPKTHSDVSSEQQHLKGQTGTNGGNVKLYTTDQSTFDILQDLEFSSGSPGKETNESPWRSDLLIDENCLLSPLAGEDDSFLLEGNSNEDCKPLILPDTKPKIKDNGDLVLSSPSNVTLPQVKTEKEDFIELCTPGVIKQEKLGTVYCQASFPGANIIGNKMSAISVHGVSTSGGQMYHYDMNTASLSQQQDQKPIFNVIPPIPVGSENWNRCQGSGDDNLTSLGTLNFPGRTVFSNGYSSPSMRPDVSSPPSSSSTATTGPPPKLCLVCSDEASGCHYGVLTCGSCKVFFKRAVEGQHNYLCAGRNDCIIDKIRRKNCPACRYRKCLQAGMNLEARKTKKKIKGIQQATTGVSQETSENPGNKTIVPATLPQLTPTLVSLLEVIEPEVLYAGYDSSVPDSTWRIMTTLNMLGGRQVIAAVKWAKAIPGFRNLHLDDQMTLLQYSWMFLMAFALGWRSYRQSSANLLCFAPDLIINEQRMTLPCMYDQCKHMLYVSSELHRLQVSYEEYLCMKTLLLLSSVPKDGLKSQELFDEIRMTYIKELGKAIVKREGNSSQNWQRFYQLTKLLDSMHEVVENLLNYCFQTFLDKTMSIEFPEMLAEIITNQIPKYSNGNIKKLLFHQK

[5] = target: Glucocorticoid receptor (Homo sapiens) (UniProt P04150); assay: GR-EFC Redistribution (AID 451; calls by dose curve; also: potency is read from the fitted curve at half-maximal effect); details: CHO-K1 GR-EFC translocation, beta-gal luminescence, 2 h
In short: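 CHO-K1 cells expressing nuclear EA and GR-ED fragments of b-gal; compounds titrated up to 46 uM final, 2 h at 37 C. GR nuclear translocation read as complemented b-gal luminescence after 1 h RT detection.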

[6] = target: Mitogen-activated protein kinase 10 (Mus musculus) (UniProt Q61831); assay: JNK3 AlphaScreen Assay (AID 530; active = well fitted curve in either direction with a large enough effect, not every such curve was filed as active;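 also: kinase came from lysate of stimulated human HepG2 cells; signal reports phosphorylation of biotinylated GST-cJun 1-79 at Ser73 with 10 µM ATP; % is scaled to controls: 0 for no effect and ±100 for the full control effect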)
In short: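 Pre-activated (IL-1β/TNFα) JNK3 in HepG2 lysates phosphorylates biotin-GST-cJun(1-79), 10 uM ATP; anti-phospho-cJun(Ser73) AlphaScreen read at room temperature, pH 7.6 Tris buffer. Compounds pre-incubated 15 min as titrations.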

[7] = target: 3',5'-cyclic-AMP phosphodiesterase 4B (Homo sapiens) (UniProt Q07343); assay: qHTS Assay for Inhibitors of PDE-IV (AID 607; active = well fitted activation curve with a large enough effect in the main read-out, with a control signal flat, not every such curve was filed as active; also: % of control where 0% means no effect)
Sequence of 3',5'-cyclic-AMP phosphodiesterase 4B (Homo sapiens) (Q07343 whole entry, looked up): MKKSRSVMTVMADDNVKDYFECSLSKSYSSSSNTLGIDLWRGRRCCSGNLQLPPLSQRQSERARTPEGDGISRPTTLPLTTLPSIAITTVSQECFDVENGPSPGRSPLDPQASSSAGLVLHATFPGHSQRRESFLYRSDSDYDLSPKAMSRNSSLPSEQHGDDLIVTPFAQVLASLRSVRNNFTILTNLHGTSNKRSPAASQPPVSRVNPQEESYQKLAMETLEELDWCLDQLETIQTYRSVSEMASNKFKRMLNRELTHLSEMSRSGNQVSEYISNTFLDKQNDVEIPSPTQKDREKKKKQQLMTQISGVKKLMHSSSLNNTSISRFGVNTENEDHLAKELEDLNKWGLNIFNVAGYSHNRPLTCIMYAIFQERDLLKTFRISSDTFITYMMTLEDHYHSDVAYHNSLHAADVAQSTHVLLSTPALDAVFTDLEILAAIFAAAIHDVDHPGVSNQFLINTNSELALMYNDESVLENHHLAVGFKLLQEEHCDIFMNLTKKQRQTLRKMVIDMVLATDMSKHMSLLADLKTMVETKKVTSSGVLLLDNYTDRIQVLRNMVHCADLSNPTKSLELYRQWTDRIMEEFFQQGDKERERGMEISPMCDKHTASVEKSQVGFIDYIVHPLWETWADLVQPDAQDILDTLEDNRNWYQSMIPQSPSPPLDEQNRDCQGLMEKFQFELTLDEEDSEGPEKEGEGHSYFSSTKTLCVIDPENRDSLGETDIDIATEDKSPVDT
In short: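 Cell-based read-out of cAMP via a modified cyclic nucleotide-gated channel and membrane potential dye (535/590 nm) in HEK293 cells expressing PDE4 endogenously. Compounds tested up to 22.9 uM final; 100 uM RO 20-1724 reference.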

[8] = target: Guanine nucleotide-binding protein G(i) subunit alpha-1 (Homo sapiens) (UniProt P63096); assay: qHTS Assay for Inhibitors of RGS12 GoLoco Motif Activity (Green Fluorophore) (AID 879);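 also: 0% = labeled peptide with Gαi1 and full inhibition = labeled peptide alone without protein; negative values mean loss of peptide binding seen as reduced polarization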
Sequence of Guanine nucleotide-binding protein G(i) subunit alpha-1 (Homo sapiens) (P63096 whole entry, looked up): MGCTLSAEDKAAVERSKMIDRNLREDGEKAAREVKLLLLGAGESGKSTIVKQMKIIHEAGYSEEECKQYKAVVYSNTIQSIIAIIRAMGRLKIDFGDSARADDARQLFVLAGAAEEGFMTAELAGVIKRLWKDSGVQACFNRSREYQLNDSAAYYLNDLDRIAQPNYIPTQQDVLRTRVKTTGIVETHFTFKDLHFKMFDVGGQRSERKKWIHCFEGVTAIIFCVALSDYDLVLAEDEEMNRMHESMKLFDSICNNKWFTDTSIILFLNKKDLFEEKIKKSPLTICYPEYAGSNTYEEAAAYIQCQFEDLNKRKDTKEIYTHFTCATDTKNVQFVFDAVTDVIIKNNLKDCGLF
In short: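 Fluorescence polarization assay: 50 nM Gαi1 with 10 nM FITC-labeled RGS12 GoLoco peptide in 10 mM Tris pH 7.5, 150 mM NaCl, 0.1 mM GDP, 0.05% NP40, 10 min at room temperature with compound.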

[9] = target: Cytochrome P450 2C9 (Homo sapiens) (UniProt P11712); assay: qHTS Assay for Inhibitors and Substrates of Cytochrome P450 2C9 (AID 883); also: potency is read from the fitted curve at half-maximal effect; nearly all actives have a fitted effect of over 60% in size
Sequence of Cytochrome P450 2C9 (Homo sapiens) (P11712 whole entry, looked up): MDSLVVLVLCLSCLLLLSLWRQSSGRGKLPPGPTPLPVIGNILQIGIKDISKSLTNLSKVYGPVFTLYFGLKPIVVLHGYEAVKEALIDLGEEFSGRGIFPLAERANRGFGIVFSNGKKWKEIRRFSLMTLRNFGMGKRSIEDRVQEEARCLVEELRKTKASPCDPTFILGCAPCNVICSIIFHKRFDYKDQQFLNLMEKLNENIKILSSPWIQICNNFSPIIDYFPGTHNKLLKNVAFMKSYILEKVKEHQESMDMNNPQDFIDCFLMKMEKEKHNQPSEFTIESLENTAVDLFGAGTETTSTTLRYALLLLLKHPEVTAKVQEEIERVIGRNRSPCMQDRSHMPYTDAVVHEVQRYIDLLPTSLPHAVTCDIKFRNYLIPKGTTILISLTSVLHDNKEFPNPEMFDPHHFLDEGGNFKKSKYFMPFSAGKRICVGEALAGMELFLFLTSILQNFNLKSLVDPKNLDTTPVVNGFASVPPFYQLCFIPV
In short: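 Signal: luciferase luminescence reporting luciferin produced by CYP2C9. Conditions: 10nM enzyme, Luciferin-H 100uM at KM, 25mM KPO4, 37C, 60 min NADPH-driven reaction. Reference: 57uM sulphaphenazole as 100% inhibition.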

[10] = target: Cytochrome P450 3A4 (Homo sapiens) (UniProt P08684); assay: qHTS Assay for Inhibitors and Substrates of Cytochrome P450 3A4 (AID 884); also: potency is read from the fitted curve at half-maximal effect; nearly all actives have a fitted effect of over 50% in size
Sequence of Cytochrome P450 3A4 (Homo sapiens) (P08684 whole entry, looked up): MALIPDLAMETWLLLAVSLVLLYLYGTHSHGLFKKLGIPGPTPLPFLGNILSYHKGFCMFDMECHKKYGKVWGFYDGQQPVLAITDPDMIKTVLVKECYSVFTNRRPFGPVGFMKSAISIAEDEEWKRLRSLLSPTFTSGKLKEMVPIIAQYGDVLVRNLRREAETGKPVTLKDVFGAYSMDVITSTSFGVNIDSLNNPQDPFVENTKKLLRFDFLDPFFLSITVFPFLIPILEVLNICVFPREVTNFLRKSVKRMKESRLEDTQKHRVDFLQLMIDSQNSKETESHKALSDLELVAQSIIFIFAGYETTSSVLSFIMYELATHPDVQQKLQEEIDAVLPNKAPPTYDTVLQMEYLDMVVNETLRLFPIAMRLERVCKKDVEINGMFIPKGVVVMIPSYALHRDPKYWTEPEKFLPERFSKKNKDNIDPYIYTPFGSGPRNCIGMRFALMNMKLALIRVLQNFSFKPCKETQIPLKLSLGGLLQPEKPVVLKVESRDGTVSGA
In short: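 20 nM human CYP3A4 with 25 uM Luciferin-PPXE (at KM) in 200 mM KPO4, preincubated 10 min with compound; NADPH regeneration started a 60 min RT reaction. Luciferin detected by luminescence, normalized to 57 uM ketoconazole as full inhibition.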

[11] = target: Cytochrome P450 3A4 (Homo sapiens) (UniProt P08684); assay: qHTS Assay for Activators of Cytochrome P450 3A4 (AID 885); also: nearly all actives have a fitted effect of over 65% in size
In short: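 Signal was normalized against complete inhibition by 57 uM ketoconazole. The reaction used 20nM CYP3A4 with 25uM Luciferin-PPXE, 10-min compound preincubation and a 60-min NADPH-supported step at RT.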

[12] = qHTS Assay for Identification of Small Molecule Antagonists for NFkB Signaling Pathway (AID 895; active = well fitted inhibition curve with a large enough effect in the signal ratio, with a control signal flat, not every such curve was filed as active; the % refers to the signal ratio; also: % is scaled to controls: 0 for no effect and ±100 for the full control effect)
In short: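 ME-180 NFkB-bla cells (beta-lactamase under NFkB response element), plated overnight, treated with compound then 10 pM TNF alpha (about EC50) for 5 hrs at 37 C. LiveBLAzer FRET read at 460/530 nm emission, 405 nm excitation.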

[13] = target: Cytochrome P450 2C19 (Homo sapiens) (UniProt P33261); assay: qHTS Assay for Inhibitors and Substrates of Cytochrome P450 2C19 (AID 899); also: potency is read from the fitted curve at half-maximal effect; nearly all actives have a fitted effect of over 60% in size
Sequence of Cytochrome P450 2C19 (Homo sapiens) (P33261 whole entry, looked up): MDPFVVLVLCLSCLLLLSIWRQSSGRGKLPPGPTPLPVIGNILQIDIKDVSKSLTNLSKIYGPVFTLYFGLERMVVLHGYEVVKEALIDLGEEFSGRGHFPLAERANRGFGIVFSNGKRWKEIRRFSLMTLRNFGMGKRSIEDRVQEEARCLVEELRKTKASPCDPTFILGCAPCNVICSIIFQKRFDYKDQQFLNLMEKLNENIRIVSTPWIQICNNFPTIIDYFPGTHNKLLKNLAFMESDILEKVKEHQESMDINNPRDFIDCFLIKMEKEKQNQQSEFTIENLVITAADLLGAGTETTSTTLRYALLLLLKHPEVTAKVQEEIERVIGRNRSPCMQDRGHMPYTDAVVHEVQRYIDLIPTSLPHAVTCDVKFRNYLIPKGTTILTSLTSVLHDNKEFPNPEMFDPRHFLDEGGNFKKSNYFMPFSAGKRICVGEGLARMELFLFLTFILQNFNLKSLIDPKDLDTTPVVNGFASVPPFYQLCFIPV
In short: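 Signal comes from luciferase acting on luciferin released by CYP2C19-mediated hydroxylation of Luciferin-H EGE, 10uM (KM). Assay mix: 5nM enzyme, 50mM KPO4; 60 min at 37C with NADPH regeneration. Data normalized against 57uM ketoconazole.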

[14] = Confirmation and Secondary Assay for Modulators of Hemoglobin Beta Chain Splicing at IVS2 654 locus (AID 910);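 also: HeLa cells stably carrying EGFP split by mutant beta-globin IVS2-654 intron; % of control where 0% means no effect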
In short: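 HeLa cells stably expressing EGFP interrupted by β-globin IVS2-654 intron, seeded overnight in Opti-MEM/2% FCS, then treated 2 days at 37 °C. Restored splicing read as total peak GFP intensity per well by laser scanning cytometry (488 nm excitation, 500–520 nm emission); 500 nM antisense PNA as control.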

[15] = qHTS Assay for Identification of Small Molecule Agonists for Hypoxia Response Element Signaling Pathway (AID 914; active = well fitted activation curve with a large enough effect in the signal ratio, with a control signal flat, not every such curve was filed as active; the % refers to the signal ratio; also: % of control where 0% means no effect); details: ME-180 (cervical carcinoma) HRE-bla reporter, beta-lactamase ratio, CoCl2, 17 h; stronger effect = higher value
In short: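 HRE-bla ME-180 cells with beta-lactamase reporter under hypoxia response element, compounds with EC50 CoCl2 for 17 hours at 37 C. CCF4 substrate, 460nm/530nm emission ratio gave %Activity; AC50 from titration series.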

[16] = Confirmation and Secondary Assay for Modulators of Hemoglobin Beta Chain Splicing at IVS2 705 locus (AID 930);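 also: HeLa cells stably expressing the EGFP-705 splicing reporter; GFP fluorescence per well restored by corrected splicing of the IVS2-705 intron in EGFP; % of control where 0% means no effect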
In short: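 HeLa cells stably carrying EGFP interrupted by mutant beta-globin intron 2 (IVS2-705) treated 2 days at 37C with compound; 500 nM antisense PNA as control. Correct splicing read as total peak GFP intensity per well by laser-scanning cytometry.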

[17] = target: Pyruvate kinase (Leishmania mexicana) (UniProt Q27686); assay: qHTS Validation Assay for Inhibitors of Leishmania Mexicana Pyruvate Kinase (AID 945);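 also: 0% = DMSO only neutral control wells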
Sequence of Pyruvate kinase (Leishmania mexicana) (Q27686 2-499 E452W): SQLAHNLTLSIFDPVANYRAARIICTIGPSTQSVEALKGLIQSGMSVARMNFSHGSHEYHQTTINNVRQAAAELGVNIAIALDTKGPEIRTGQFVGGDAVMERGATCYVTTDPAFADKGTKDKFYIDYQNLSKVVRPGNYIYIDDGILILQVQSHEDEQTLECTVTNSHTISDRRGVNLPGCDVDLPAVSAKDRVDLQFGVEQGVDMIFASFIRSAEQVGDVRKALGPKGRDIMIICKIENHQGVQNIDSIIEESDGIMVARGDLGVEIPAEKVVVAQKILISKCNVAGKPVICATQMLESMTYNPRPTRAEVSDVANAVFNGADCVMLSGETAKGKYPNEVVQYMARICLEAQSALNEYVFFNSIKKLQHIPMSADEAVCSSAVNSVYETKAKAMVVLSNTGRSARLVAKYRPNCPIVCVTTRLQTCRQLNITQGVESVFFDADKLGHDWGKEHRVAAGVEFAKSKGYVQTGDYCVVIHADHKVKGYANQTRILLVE
In short: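 Eight-point qHTS titrations in triplicate, data normalized to DMSO neutral control. Reaction: 0.2 nM LmPYK E451W mutant, 0.5 mM PEP, 0.1 mM ADP, 7 mM MgCl2, pH 7.2, one hour at room temperature; luminescent ATP detection.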

[18] = target: Pyruvate kinase PKM (Homo sapiens) (UniProt P14618); assay: qHTS Assay for Activators of Human Muscle Pyruvate Kinase (AID 954; active = well fitted curve in the direction sought with a large enough effect, not every such curve was filed as active;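 also: 0% = uninhibited enzyme and -100% = no enzyme or full thiadiazolimine inhibition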)
Sequence of Pyruvate kinase PKM (Homo sapiens) (P14618 whole entry, looked up): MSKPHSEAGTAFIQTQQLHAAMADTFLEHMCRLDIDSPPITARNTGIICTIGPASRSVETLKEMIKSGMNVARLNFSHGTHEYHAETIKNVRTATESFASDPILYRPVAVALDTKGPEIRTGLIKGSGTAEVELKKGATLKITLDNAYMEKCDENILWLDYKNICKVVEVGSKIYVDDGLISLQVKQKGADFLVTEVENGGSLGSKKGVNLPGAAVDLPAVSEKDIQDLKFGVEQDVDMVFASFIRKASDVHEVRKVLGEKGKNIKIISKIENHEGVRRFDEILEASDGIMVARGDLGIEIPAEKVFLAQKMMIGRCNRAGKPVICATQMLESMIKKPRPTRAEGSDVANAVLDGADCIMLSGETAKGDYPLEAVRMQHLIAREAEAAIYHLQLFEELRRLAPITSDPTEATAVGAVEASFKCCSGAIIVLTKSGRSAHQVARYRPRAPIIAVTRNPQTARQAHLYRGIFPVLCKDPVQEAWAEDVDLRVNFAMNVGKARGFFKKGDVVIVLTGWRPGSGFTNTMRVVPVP
In short: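 Human PKM2 activity is measured as ATP generation, detected by luciferase-coupled luminescence. The enzyme (0.1 nM) acts on 0.5 mM PEP and 0.1 mM ADP for 1 h at ambient temperature; data are normalized to uninhibited and full-inhibition wells.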

[19] = target: alpha-glucosidase (Oryza sativa, rice) (UniProt Q653V4); assay: Counterscreen for Glucocerebrosidase Inhibitors: qHTS Assay for Rice alpha-Glucosidase at pH 5.0 (AID 997);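 also: 0% = full activity with enzyme and -100% = basal without enzyme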
In short: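 Rice alpha-glucosidase (4 nM final) with 400 uM 4-methylumbelliferyl-alpha-D-glucopyranoside in citrate buffer pH 5.0, 20 min at room temperature, stopped at pH 10; fluorescence 365/440 nm, compounds 0.7 nM–77 uM, AC50 from Hill fits.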

NCCCCCCNS(=O)(=O)c1cccc2c(Cl)cccc12
inactive: activity change, negative = inhibition [1] 7.92% | activity change, negative = inhibition [3] -4.09% | Potency [4] > 46 µM | Potency [5] > 46 µM | Potency [6] | Potency [7] | outcome [8] | Potency [11] | Potency [12] | outcome [14] | activation [15] -27.9% | outcome [16] | Potency [17] | outcome [18] | outcome [19]
active: Potency [2] 7.94 µM and 1.26 µM | Potency [9] 3.16 µM | Potency [10] 3.98 µM and 2.51 µM | Potency [13] 199 nM
